Measurements reported in PubChem BioAssay.
A number with no mark means an inactive call.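 How the source made its calls: active means inhibition at or above 50% relative to wild type and mutant plate controls; inactive means inhibition below 50%.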

Assay: loss of swimming-algae plug formation – whole organism, Chlamydomonas reinhardtii, WT vs cilia-less mutant, absorbance, 96-well, primary screen (AID 463189);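 further: 0% = wild type cc124 cells in DMSO and 100% = ciliumless bld1 mutant cells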
Conditions: Chlamydomonas reinhardtii gravitaxis, OD600 absorbance, 2 days; at 10 µM; active compounds read high
`NC(=O)c1cccc(N)c1` showed an inhibition of 3.55%. With `NCCC1CCCC(CCN)N1` (configuration not stated) the inhibition was 5.08%. `NCC(O)C1CCCCCCC1` (configuration not stated) showed an inhibition of 2.73%. In the case of `CN(C)CC/C=C1\c2ccccc2COc2ccccc21`, the inhibition is reported as 6.63%. Molecule `CCCCC[C@H](CC(=O)NO)C(=O)N[C@H](C(=O)N1CCC[C@H]1CO)C(C)C` has an inhibition of -2.25%. Work on `COc1ccccc1N1CCN(CCN(C(=O)c2ccc(I)cc2)c2ccccn2)CC1` yielded an inhibition of -3.47%. Work on `Oc1cc2c(cc1O)CN(C(=S)NCCc1ccc(Cl)cc1)CCC2` yielded an inhibition of 23.4%. Work on `CN(C)C(=O)C(CCN1CCC(O)(c2ccc(Cl)cc2)CC1)(c1ccccc1)c1ccccc1` yielded an inhibition of -2.62%. Work on `O=C(O)CCC(C(=O)O)N1C(=O)c2ccccc2C1=O` (configuration not stated) yielded an inhibition of 0.124%. In the case of `COc1cc(CNC(=O)CCCCCCC(C)C)ccc1O`, the inhibition is reported as -1.4%. With `COc1cc(CC(=O)O)ccc1O` the inhibition was -2.57%. Molecule `COC(=O)[C@H]1[C@H]2C[C@@H]3c4[nH]c5cc(OC)ccc5c4CCN3C[C@H]2C[C@@H](OC(=O)c2cc(OC)c(OC)c(OC)c2)[C@@H]1OC` has an inhibition of -3.87%. In the case of `O=c1[nH]ccc2c(O)cccc12`, the inhibition is reported as 3.93%. `COc1ccccc1N1CCN(CCCCNS(=O)(=O)c2cccc3c(N(C)C)cccc23)CC1` gave an inhibition of -0.327%. `O=C(O)c1cc(=O)c2ccc(Cl)cc2[nH]1` gave an inhibition of 4.9%. Work on `CC(C)C[C@H](N)CSSC[C@@H](N)CC(C)C` yielded an inhibition of 6.54%. `Cn1cnc2c(NCc3ccccc3)nc(NCCO)nc21` showed an inhibition of 5.79%.
